Results reported in PubChem BioAssay (NCATS).
Results filed as inconclusive are left out. The source made the active and inactive calls. Calls follow the shape of the dose curve; as a rule, active = well fitted curve in the direction sought with a large enough effect; inconclusive = small, poorly fitted or top-dose-only effect, or another doubt; inactive = no such curve, though single readings can be large; an effect the other way counts as inactive or inconclusive. Where a SMILES comes first, the peptide text is derived from it. Bridges are numbered along the chain shown (N, C = ends). [ ]: non-standard residue; d: D form. NMeY = CN[CH](Cc1ccc(O)cc1)C(=O)O

How the values were obtained:
[1] = molecular target: Phospholipid hydroperoxide glutathione peroxidase GPX4 (Homo sapiens) (UniProt P36969); test: Primary qHTS Assay for Inhibitors of Recombinant Selenoprotein Glutathione Peroxidase 4 (GPX4) (AID 1845192); also: series mostly up to about 50 µM; % is scaled to controls: 0 for no effect and ±100 for the full control effect; nearly all actives have a fitted effect of over 65% in size
Summary of the method: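 GR-coupled assay: recombinant GPX4 preincubated 30 min with compound at room temperature; final 200 nM GPX4, 1 mM GSH, 0.5 mM cumene hydroperoxide, 0.5 mM NADPH, 100 nM GR, 0.01% BSA, pH 7.5 Tris. NADPH fluorescence (340/450 nm) read at 0 and 15 min.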

[2] = test system: Nanoluciferase (engineered Oplophorus gracilirostris luciferase); test: Primary Nanoluciferase (NLuc) qHTS assay for identification of artifact compounds. (AID 1845222); also: potency is read from the fitted curve at half-maximal effect;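 as to activity, negative = inhibition: NLuc secreted into diluted conditioned medium of S16 cells; series mostly up to about 54 µM; 0% = DMSO and -100% = no enzyme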
Summary of the method: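 S16 cell supernatant NLuc, 1:55; cpds qHTS; 15 min RT dark; Nano-Glo substrate 1:100, 5 min; luminescence; Hill fit of % inhibition.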

[3] = Primary redox qHTS assay for identification of artifact compounds. (AID 1845223);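 also: 0% = DMSO and 100% = reference compound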
Summary of the method: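 Amplex Red (25 uM) and HRP (250 mU/mL) in HBSS, with compounds for 15 min, then 250 uM DTT for 30 min, room temperature, dark. Fluorescence 525/598 nm read; normalized to DMSO and 10 uM DA3003; Hill fit.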

[4] = Primary fluorescence-based thiol-reactive (MSTI) qHTS assay for identification of artifact compounds. (AID 1845221); also: nearly all actives have a fitted effect of over 65% in size; also: potency is read from the fitted curve at half-maximal effect;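 as to activity change, negative = thiol reactive: series mostly up to about 54 µM; thiol-reactive compounds lower the probe fluorescence signal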
Summary of the method: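 A multi-concentration qHTS design tested compounds against 4 uM MSTI, pH 7.4 phosphate-buffered saline. Plates were protected from light for 1 h at room temperature before imaging fluorescence.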

[5] = molecular target: Luciferin 4-monooxygenase (Photinus pyralis) (UniProt P08659); test: Primary firefly luciferase (FLuc) qHTS assay for identification of artifact compounds. (AID 1845220); also: nearly all actives have a fitted effect of over 60% in size; also: potency is read from the fitted curve at half-maximal effect;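 as to activity change, negative = inhibition: series mostly up to about 54 µM; plate controls were DMSO vehicle for no effect and no enzyme for full effect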
Summary of the method: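 Enzymatic FLuc inhibition assay: compounds pre-exposed to luciferin/ATP (10 uM each) for 15 min, then purified P. pyralis enzyme at 10 nM added. Read-out: luminescence at 5 min.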

Chain of Phospholipid hydroperoxide glutathione peroxidase GPX4 (Homo sapiens) (P36969 whole entry, looked up): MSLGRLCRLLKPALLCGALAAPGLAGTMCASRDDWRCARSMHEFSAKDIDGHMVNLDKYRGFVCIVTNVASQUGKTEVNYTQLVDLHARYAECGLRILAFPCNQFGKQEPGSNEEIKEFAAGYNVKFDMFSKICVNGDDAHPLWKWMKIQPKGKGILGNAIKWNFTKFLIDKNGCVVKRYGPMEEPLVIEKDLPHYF

CC1=CC(=O)CC2C1(O)CCC(C)C21CC(c2ccoc2)OC1=O (stereo not drawn)
inactive: Potency [1] | Potency [2] | Potency [3]

COc1cc2ncnc(Nc3cccc(O)c3)c2cc1OC
inactive: Potency [1] | Potency [4] | Potency [2] | Potency [3]

CC(=O)O[C@H]1C[C@@](O)(C(C)C)C2[C@@H](OC(=O)c3ccc(O)cc3)C[C@@]3(C)O[C@H]3C[C@]21C (stereo partly drawn)
inactive: Potency [1] | Potency [4] | Potency [2] | Potency [3]

CC[C@H]1OC(=O)[C@H](C)[C@@H](O[C@H]2C[C@@](C)(OC)[C@@H](O)[C@H](C)O2)[C@H](C)[C@@H](O[C@@H]2O[C@H](C)C[C@H](N(C)C)[C@H]2O)[C@](C)(O)C[C@@H](C)C(=O)[C@H](C)[C@H]2OC(=O)O[C@@]21C
inactive: Potency [1] | Potency [2] | Potency [3]

CCC(C)C1NC(=O)C2CCCN2C(=O)C(NC(C)=O)C(C)OC(=O)C(Cc2ccc(OC)cc2)N(C)C(=O)C2CCCN2C(=O)C(C(C)C)NC1=O (stereo not drawn) (Ac-TPIVP[NMeY](Me); ester 1-C; configuration not given here)
inactive: Potency [1] | Potency [4] | Potency [2] | Potency [3]

CC1(C)CC[C@]2(C(=O)O[C@@H]3O[C@H](CO)[C@@H](O)[C@H](O)[C@H]3O)CC[C@]3(C)C(=CCC4[C@@]5(C)C[C@@H](O)[C@H](O)C(C)(C)C5CC[C@]43C)C2[C@@H]1O (stereo partly drawn)
inactive: Potency [1] | Potency [2] | Potency [3]

C=C1C(=O)OC2C1CCC(=C)C1CC(OC(C)=O)C(=C)C12 (stereo not drawn)
inactive: Potency [5] | Potency [2]
active: Potency [4] 18.9 µM

CC(=O)OCC1(O)CCC2C(COC3OC(CO)C(O)C(O)C3OC(=O)/C=C/c3ccc(O)cc3)=COC(OC(=O)CC(C)C)C21 (stereo not drawn)
inactive: Potency [5] | Potency [4] | Potency [2]

CN1c2ccccc2C(=O)N2CCC3c4ccccc4NC3C21 (stereo not drawn)
active: Potency [5] 10.5 µM

Cc1cnc(Nc2ccc(F)cc2Cl)nc1-c1c[nH]c(C(=O)NC(CO)c2cccc(Cl)c2)c1 (stereo not drawn)
inactive: Potency [5] | Potency [2]
active: Potency [4] 2.67 µM

COc1cc2nc(N3CCC(N4CCCCC4)CC3)nc(NC3CCCCCC3)c2cc1OC
inactive: Potency [5] | Potency [4] | Potency [2] | Potency [3]

COc1cc2c(NC3CCN(CC4CCCCC4)CC3)nc(N3CCCN(C(C)C)CC3)nc2cc1OCCCN1CCCCC1
inactive: Potency [5] | Potency [4] | Potency [2] | Potency [3]

COc1cc(Nc2nc3c(s2)CCCC3c2ccc(F)cc2)ccc1-n1cnc(C)c1 (stereo not drawn)
inactive: Potency [5] | Potency [2] | Potency [3]
active: Potency [4] 11.9 µM

COc1ccc(C(=O)n2c(C)c(Cc3cccc(O[C@@H](C)C(=O)O)c3)c3cc(OC(F)(F)F)ccc32)cc1
inactive: Potency [5] | Potency [4] | Potency [2] | Potency [3]

CCOc1cc(CC(=O)NC(CC(C)C)c2ccccc2N2CCCCC2)ccc1C(=O)O (stereo not drawn)
inactive: Potency [5] | Potency [4] | Potency [2] | Potency [3]

CC1(C)CC[C@]23CO[C@@]4(CCC5[C@@]6(C)CC[C@H](O[C@@H]7OC[C@H](O[C@@H]8O[C@H](CO)[C@@H](O)[C@H](O)[C@H]8O)[C@H](O)[C@H]7O[C@@H]7O[C@H](CO)[C@@H](O[C@@H]8O[C@H](CO)[C@@H](O)[C@H](O)[C@H]8O)[C@H](O)[C@H]7O)[C@@](C)(CO)C6CC[C@@]5(C)[C@]4(C)C[C@H]2OC2OCC(O)C(O)C2O)C3C1 (stereo partly drawn)
inactive: activity change, negative = inhibition [5] -1.22% [at 11.6 µM] | activity change, negative = thiol reactive [4] 227% [at 11.5 µM] | activity, negative = inhibition [2] 0% [at 11.6 µM] | redox activity (% of DA3003) [3] 2.43% [at 11.5 µM]

CC1=CCC(C(C)(C)O[C@@H]2O[C@H](CO[C@@H]3O[C@@H](C)[C@H](O)[C@@H](O)[C@H]3O)[C@@H](O)[C@H](O)[C@H]2O)CC1 (stereo partly drawn)
inactive: Potency [5] | Potency [4] | Potency [2] | Potency [3]

Cc1cc(C)c2c(N)c(C(=O)NCc3ccc(Cl)cc3)sc2n1
inactive: Potency [5] | Potency [4] | Potency [2] | Potency [3]

CON(C)C(=O)[C@H](O)[C@H](Cc1ccccc1)NC(=O)c1cc2cc(Cl)ccc2[nH]1
inactive: Potency [5] | Potency [4] | Potency [2] | Potency [3]

CC(C)(C)C(=O)CN1C(=O)[C@H](NC(=O)Nc2cccc(C(=O)O)c2)CN(C2CCCCC2)c2ccccc21
inactive: Potency [5] | Potency [4] | Potency [2]

Cc1ccc(-c2ccc3c(ccc4sc5c(c43)NC[C@@H](C)NC5=O)n2)cn1
inactive: Potency [5] | Potency [4] | Potency [2] | Potency [3]

CCc1c(-c2ccccc2)c(-c2ccccc2)nn1-c1ccccc1-c1cccc(OCC(=O)O)c1
inactive: Potency [5] | Potency [4] | Potency [3]
active: Potency [2] 0.269 µM
